Most compounds without a hit are left out; they make up all but 3.6% or so of the library.
GDH-TPI counter-1 – GDH-TPI coupling enzyme inhibitors, primary screen, artefact control for M. tuberculosis FBA inhibitor project, biochemical, absorbance, full deck; GDH-TPI coupled enzyme counterscreen, NADH absorbance; inhibition, % at 4.8 µM; hit rate 1.2% among 360,000; in the data active = inhibition above about 30%;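 also: 0% = DMSO wells and 100% = wells lacking the enzyme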
DUSP3 inh – VHR1 phosphatase inhibitors, primary screen, biochemical, absorbance, uHTS; Dual specificity protein phosphatase 3 (Homo sapiens), P51452; recombinant VHR phosphatase, pNPP absorbance; inhibition, % at 13.3 µM; hit rate 0.52% among 290,000; in the data active = inhibition above about 50%
Target sequence (P51452 whole entry, looked up): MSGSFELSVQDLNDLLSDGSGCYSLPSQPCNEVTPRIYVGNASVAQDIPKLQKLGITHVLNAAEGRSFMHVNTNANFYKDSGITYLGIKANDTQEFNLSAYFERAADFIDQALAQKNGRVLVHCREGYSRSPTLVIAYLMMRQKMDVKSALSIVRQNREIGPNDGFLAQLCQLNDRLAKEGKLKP
Mtb bLac sens – beta-lactam sensitization of Mtb H37Rv, H37Rv; M. tuberculosis H37Rv growth with meropenem, percent inhibition; inhibition, % at 25 µM; hit rate 0.27% among 330,000; call rule not given here;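 also: growth measured after seven days incubation then overnight dye step; 0% = bacteria only wells and 100% = bacteria with antibiotic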
FBA Mtb inh – Mtb FBA enzyme inhibitors, primary screen, biochemical, fluorescence, strain H37Rv; inhibition, % at 1 µM; purified M. tuberculosis FBA, fluorescence read-out; hit rate 2.3% among 360,000; Fructose-bisphosphate aldolase (Mycobacterium tuberculosis (strain ATCC 25618 / H37Rv)), …;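 also: 0% = vehicle and 100% = reference inhibitor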
Target sequence (P9WQA3 whole entry, looked up): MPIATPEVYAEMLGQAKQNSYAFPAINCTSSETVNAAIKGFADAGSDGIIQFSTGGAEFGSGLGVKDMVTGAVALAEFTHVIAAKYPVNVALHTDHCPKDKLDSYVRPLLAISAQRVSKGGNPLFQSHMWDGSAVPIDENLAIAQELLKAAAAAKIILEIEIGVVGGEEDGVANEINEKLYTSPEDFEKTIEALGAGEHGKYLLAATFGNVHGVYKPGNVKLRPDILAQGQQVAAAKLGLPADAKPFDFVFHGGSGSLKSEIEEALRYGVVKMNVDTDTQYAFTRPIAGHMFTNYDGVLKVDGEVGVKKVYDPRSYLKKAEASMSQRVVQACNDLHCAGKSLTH
Mtb hypoxia rep – PubChem AID 1159583; M. tuberculosis hypoxia-regulated fluorescent reporter, fluorescence; fluorescence inhibition, % (test concentration not listed); hit rate 0.1% among 300,000; in the data active = fluorescence inhibition mostly above about 23%, no sharp cut-off; inactive = mostly below about 17%
Mtb FBA inh conf – M. tuberculosis aldolase blockers, biochemical, fluorescence, strain H37Rv, confirmation. inhibition, % at 1 µM. AID 651616, 2012. purified M. tuberculosis FBA, fluorescence read-out. shares compounds with FBA Mtb inh. hit rate 78% among 5,600;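 also: 0% = vehicle wells and 100% = reference inhibitor wells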
GDH-TPI counter-2 – GDH-TPI coupling enzyme inhibitors, artefact control for M. tuberculosis FBA inhibitor project, biochemical, fluorescence, high throughput. shares compounds with FBA Mtb inh. GDH-TPI coupled enzyme counterscreen. inhibition, % at 1 µM. hit rate 81% among 5,600; in the data active = inhibition above about 10%
GDH-TPI dose – GDH-TPI coupling enzyme inhibitors, dose response, artefact control for M. tuberculosis FBA inhibitor project, biochemical, fluorescence, IC50; AID 652145, 2013; IC50, µM; GDH-TPI coupled enzyme assay, artifact counterscreen; shares compounds with FBA Mtb inh; hit rate 79% among 170; call rule not given here
The depositor's hits bear a star; · = not tested or not shown; + = active, no number. Rule as the data show it, unless noted: active = inhibition above about 27%; inactive = the rest.

SMILES | GDH-TPI counter-1 | DUSP3 inh | Mtb bLac sens | FBA Mtb inh | Mtb hypoxia rep | Mtb FBA inh conf | GDH-TPI counter-2 | others
Fc1ccc(/C=C\c2nccc3c2[nH]c2ccccc23)cc1 | 2 | 22 | 5 | 74* | 3 | 19 | 20*
CCOc1ccc(-c2cc(C)[n+](CCO)c(-c3ccc(OCC)cc3)c2)cc1 | 28 | 16 | -3 | 63* | 12 | 67* | 49*
CCOc1ccc2[nH]c3c(NCCO)ncnc3c2c1 | 1 | -15 | 1 | 78* | 3 | 45* | 43*
CC1CN(C(C)CO)C(=O)c2cccc(NC(=O)CCCCCC(=O)Nc3ccccc3N)c2OC1CN(C)Cc1ccncc1 (stereo not given) | · | · | · | · | 3 | · | ·
COc1ccc(-c2c(C)oc3c(CN4CCCC(C)C4)c(O)ccc3c2=O)cc1OC (stereo not given) | 18 | 2 | · | 39* | 9 | 0 | -2
COC(=O)C(Cc1ccccc1)C(C)OS(N)(=O)=O (stereo not given) | · | · | · | · | -2 | · | ·
CCCC(=O)Nc1cc(-c2nc3ncccc3o2)ccc1C | 11 | 8 | -3 | 60* | 25 | 99* | 65*
COC(=O)c1cc2ccc(OC)cc2c2cc(OC)c(OC)cc12 | 25 | · | 11 | 62* | 0 | -5 | -6
CC[C@]12C(=O)N(C)CC(C3C(=O)N(C)C(=O)C31)N2C(=O)c1ccc(F)cc1 (stereo not given in full) | · | · | · | · | -1 | · | ·
COc1ccccc1C1=NN(C2=NN=C(N)Cc3ncnn32)C(O)(C(F)(F)F)C1 (stereo not given) | 4 | 12 | -6 | 35* | 4 | 9 | 1
O=C(COC(=O)CNC(=O)c1ccccc1)NCCc1ccccc1 | 0 | 12 | -10 | -12 | -1 | · | ·
O=C(C1=CC(c2ccc(C(F)(F)F)cc2)CC(OCCCCO)O1)N1CCOCC1 (stereo not given) | · | · | · | · | 5 | · | ·
O=[N+]([O-])c1ccc(C=Nc2cccc3ccccc23)s1 | -2 | 12 | 29 | 50* | 11 | 6 | -1
COC(=O)c1cc(COc2ccc3ccc(=O)oc3c2)c(C)o1 | 19 | 10 | 3 | 36* | 1 | 8 | 1
CN(Cc1ccc(F)cc1)C(=O)CNC(=O)c1cccs1 | 4 | · | 2 | 64* | 9 | 1 | -5
Cc1cc(OC(C)C(=O)NCc2ccccn2)c2c(C)cc(=O)oc2c1 (stereo not given) | 9 | 11 | -7 | 103* | 2 | 1 | -4
COc1ccccc1C(=O)Nc1ccc2c(c1)C(=O)NC2=O | 14 | 2 | 0 | -1 | 10 | · | ·
NC(=O)c1sc2nc(-c3ccccc3)ccc2c1N | -2 | -7 | 0 | 0 | 12 | · | ·
COc1ccc(C(C(=O)NCC2CCCO2)N(C(=O)c2snc(C(N)=O)c2N)c2ccccc2C)cc1OC (stereo not given) | 14 | -7 | 2 | 50* | -5 | 168* | +
Cn1c(=O)c2cc(NC(=O)Cc3cccc4ccccc34)ccc2n1-c1ccccc1 | 7 | · | · | 4 | · | · | ·
c1ccc(OCc2nnc3n2CCCCC3)cc1 | 11 | 0 | -1 | 3 | 7 | · | ·
O=C(COC(=O)c1cc(Cl)ccc1Cl)NC1CCCC1 | 3 | -11 | 94 | 4 | 5 | · | ·
Cc1ccc(CNC(=O)CN(C(=O)C2(C)CC(=O)N=C3C=CC=CN32)c2ccc(F)cc2)cc1 (stereo not given) | 9 | 21 | -3 | 69* | -1 | -2 | -5
COc1ccc(S(=O)(=O)Nc2c(NC3CCCCC3)c3ccccc3oc2=O)cc1Cl | -7 | 35 | 7 | 29* | -6 | + | +
CC(=Cc1ccc(C(=O)O)cc1)c1ccc2c(c1)C(C)(C)CCC2(C)C | · | · | · | · | 1 | · | ·
SMILES | GDH-TPI counter-1 | DUSP3 inh | Mtb bLac sens | FBA Mtb inh | Mtb hypoxia rep | Mtb FBA inh conf | GDH-TPI counter-2 | others
C#CCOCCOCCOCCNc1nc(N2CCN(C(=O)CCCCCCCCCCNC(=O)Cn3cc(CC(C)O)nn3)CC2)nc(N2CCN(C(=O)CCCCCCCCCCNC(=O)Cn3cc(CC(C)O)nn3)CC2)n1 (stereo not given) | · | · | · | · | -2 | · | ·
O=C(c1ccc2nc3ccc(Cl)cc3c(=O)n2c1)N1CCC2(CC1)OCCO2 | 20 | · | -12 | 40* | 3 | + | +
c1ccc(-n2cnc3ccccc32)nc1 | 4 | -8 | -3 | 0 | 13 | · | ·
COc1cccc2cc(C(C)=O)c(=O)oc12 | -4 | -2 | -1 | 1 | 5 | · | ·
COc1ccc(-c2cc(C(=O)NCCCN3CCOCC3)c3ccccc3n2)cc1OC | 17 | · | -11 | 8 | 6 | · | ·
CCOC(=O)c1sc2nc(C)nc(NCc3ccc(F)cc3)c2c1C | 15 | -8 | 7 | 41* | 3 | 44* | 46*
Cc1cc(O)c2c(C)c(CC(=O)N3CCN(C(=O)C4COc5ccccc5O4)CC3)c(=O)oc2c1 (stereo not given) | 19 | 21 | 2 | -1 | -7 | · | ·
O=C(O)/C=C\C(=O)Nc1ccccc1C(=O)NC1CCCCC1 | 7 | 20 | -1 | 52* | -6 | -2 | -4
c1ccc(Cn2c(-c3ccccc3)nc3nc4ccccc4nc32)cc1 | 43* | 2 | -3 | 56* | 14 | 161* | 132*
O=C(COc1ccc(C=NNC(=O)C(=O)N2CCCCC2)cc1)Nc1ccccc1Cl | · | · | · | · | 9 | · | ·
CCCCCCC(=O)Nc1c2c(nc3ccccc13)N(C)CC2 | 6 | -3 | -3 | 48* | · | 94* | 100*
COc1cc(C=CC(=O)N2CCCN(C(=O)C=Cc3cc(OC)c(OC)c(OC)c3)CC2)cc(OC)c1OC | · | · | · | · | 2 | · | ·
COc1ccc2nc3oc(C(=O)N4CCCCC4)cc3cc2c1 | 24 | -13 | 67 | 57* | · | 84* | 63*
CCCNC(=O)N1C2CCC1C(C(=O)OC)=C(c1ccc(F)cc1OCc1ccccc1)C2 (stereo not given) | · | · | · | · | 3 | · | ·
O=S(=O)(Nc1nc2ccccc2nc1N1CCc2ccccc2C1)c1ccc(Cl)cc1 | 32* | 2 | 36 | 66* | · | + | +
COCCCn1c(=N)c(C(N)=S)cc2c(=O)n3cccc(C)c3nc21 | 10 | · | -1 | 73* | 10 | 57* | 42*
COc1ccc(Cn2c(=N)c(C(=O)NC3CCCCC3)cc3c(=O)n4ccccc4nc32)cc1 | 6 | -4 | 69 | 1 | · | · | ·
CC(=NN(C)C)c1ccc(OCCOc2ccc([N+](=O)[O-])cc2)cc1 | · | · | · | · | 3 | · | ·
COc1cc(OC)c(C(=O)/C=C/c2ccc(OCc3ccccc3)c(OC)c2)c(OC)c1 | 17 | 4 | 85 | 0 | 11 | · | ·
C=CCn1cccc(C(=O)Nc2ccc(Cl)cc2)c1=O | 23 | 20 | -1 | -4 | 12 | · | ·

From PubChem
